Data: PubChem BioAssay AID2551 (National Center for Advancing Translational Sciences (NCATS), 2010)
Among all 310,000 compounds or so, about 17,000 (5.5%) were called active. Another 11% or so got no clear call; they are omitted. Shown is part of a subset that was picked to be rich in actives. A number with no mark means an inactive call. Calls follow the shape of the dose curve; as a rule, active = well fitted inhibition curve with a large enough effect; inconclusive = small, poorly fitted or top-dose-only effect, or effect the other way; inactive = no such curve, though single readings can be large or run the other way.

biological target: Nuclear receptor ROR-gamma (Mus musculus) (UniProt P51450); experiment: qHTS for inhibitors of ROR gamma transcriptional activity; conditions: Drosophila S2 Gal4-RORgamma UAS-luciferase reporter, 20 h; series mostly up to 53.6 µM; activity change, negative = inhibition: at the top concentration; also: nearly all actives have a fitted effect of over 60% in size
In short: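 Stable Schneider cell line, Gal4 DNA-binding domain fused to ROR gamma, UAS-luciferase. Cmpd 1 hr RT → CuSO4 700 uM final → 20 hr RT → luciferase reagent 10 min → luminescence.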
% is scaled to controls: 0 for no effect and ±100 for the full control effect; potency is read from the fitted curve at half-maximal effect.

Sequence of Nuclear receptor ROR-gamma (Mus musculus) (P51450 whole entry, looked up, the tested form may be a part): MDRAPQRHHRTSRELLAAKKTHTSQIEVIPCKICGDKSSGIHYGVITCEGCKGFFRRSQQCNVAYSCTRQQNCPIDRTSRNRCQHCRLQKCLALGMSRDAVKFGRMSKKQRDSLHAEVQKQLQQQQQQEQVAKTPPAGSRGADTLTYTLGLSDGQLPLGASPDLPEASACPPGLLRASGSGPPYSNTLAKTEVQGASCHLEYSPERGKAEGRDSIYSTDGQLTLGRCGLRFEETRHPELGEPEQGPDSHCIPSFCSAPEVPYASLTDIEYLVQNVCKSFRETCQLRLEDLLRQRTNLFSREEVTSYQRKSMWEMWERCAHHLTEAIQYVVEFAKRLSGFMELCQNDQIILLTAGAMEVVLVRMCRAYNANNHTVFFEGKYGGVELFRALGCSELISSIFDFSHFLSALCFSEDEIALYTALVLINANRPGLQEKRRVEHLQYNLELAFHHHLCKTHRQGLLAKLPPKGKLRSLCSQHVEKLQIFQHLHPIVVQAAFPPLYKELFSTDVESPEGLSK

Structure (SMILES)	Potency	activity change, negative = inhibition
COc1cccc(-n2cc(C(=O)O)c3ccccc3c2=O)c1		-16.1%
Cn1c(CCc2ccccc2)nnc1SCC(N)=O		6.86%
CC(=O)Nc1cccc(/C(C)=N/NC(=O)c2ccccc2Cl)c1		32.2%
O=C(Nc1nnc(-c2ccccc2)o1)c1cc(-c2cccs2)nc2ccccc12	4.47 µM (active)	
Cc1ccc(C(C[N+](=O)[O-])c2c(C)cc3ccccn23)cc1 (stereo not given)	22.4 µM (active)	
CC1CCN(C(=S)c2cccc(O)c2)CC1		-14.6%
COc1cc2cc(CN(CCN3CCCC3)C(=O)Nc3ccccc3Cl)c(=O)[nH]c2cc1OC		-28.4%
CCOC(=O)c1csc(CCNC(=O)c2oc3c(Cl)cc(C)cc3c2C)n1		13.3%
Cc1ccc(NC(=O)CSc2nn3c(=O)c(C)nnc3s2)cc1Cl		-10.1%
N#CC(C(=O)c1ccc(S(=O)(=O)N2CCCCCC2)cc1)c1nc2ccccc2[nH]1 (stereo not given)	12.6 µM (active)	
CC(=O)NS(=O)(=O)c1ccc(N/C(N)=N/c2nc(C)cc(C)n2)cc1		-13.8%
Cc1cccc(C)c1N1C(=O)CN(Cc2ccccc2)C1=S		-9.65%
CC(=O)Oc1ccc2c(=O)oc(-c3ccc([N+](=O)[O-])cc3)nc2c1		-18.3%
O=C(CCCN1CCc2[nH]c3ccc(F)cc3c2C1)c1ccc(F)cc1		-24.2%
O=C(CN(CC1CCCO1)C(=O)CNS(=O)(=O)c1ccc(Cl)cc1)NCc1ccccc1 (stereo not given)		0.565%
Cc1csc(NC(=S)Nc2cccc(Cl)c2)n1	0.708 µM (active)	
CC(C)(C)c1ccc(SCCc2ccncc2)cc1		-15.8%
CCN(C(=O)CSc1nnc(-c2ccncc2)o1)c1ccccc1		-0.118%
CCOC(=O)C1=C(C)NC(SC)=NC1c1ccccc1 (stereo not given)		26.3%
CC(=O)N1CCN(CC(c2ccccc2)c2ccccc2)CC1		-3.77%
CC(Oc1ccc(Cl)cc1Cl)C(=O)/C=C/N(C)C (stereo not given)		-4.84%
COc1ccc(C(=O)C2CCCN(S(=O)(=O)c3cccc(C)c3)C2)c(C)c1 (stereo not given)		18.4%
C=CCn1c(=S)sc2c(=O)[nH]c(C)nc21		6.04%
O=C(Nc1nnc(-c2ccc(F)cc2)s1)c1c(F)cccc1Cl		-37.9%
COc1ccc(-n2cc(-c3ccccc3)c3c(=S)nc[nH]c32)cc1	0.501 µM (active)	
Cc1cc(C)c([N+](=O)[O-])cc1-c1ccc(/C=N/NC(=O)c2nonc2N)o1	11.2 µM (active)	
N#Cc1c(-c2ccccc2)nc(SCc2ccc([N+](=O)[O-])cc2)[nH]c1=O		1%
Cc1ccc(-c2c3c(=O)n(C)c(=O)n(C)c3cn2-n2cnnc2)cc1	15.8 µM (active)	

Structure (SMILES)	Potency	activity change, negative = inhibition
COc1ccc(Nc2cc(C)nc(-n3nc(C)cc3C)n2)cc1	0.501 µM (active)	
CCNC(=O)N1c2ccccc2Sc2ccccc21		7.49%
CCOC(OCC)c1ccc(/C=C\c2nccc(N)n2)cc1		-4.15%
Cc1ccc(-c2csc(NC(=O)c3cnccn3)n2)cc1C	2.24 µM (active)	
COc1ccc(-n2c(-c3ccc(OC)c(OC)c3)n[nH]c2=S)cc1	11.2 µM (active)	
CCOC(=O)c1cccnc1NC(=O)c1ccncc1		25%
CCCn1c(C(O)c2ccc(OCC)cc2)nc2ccccc21 (stereo not given)		-25.6%
S=C(NC1CCCCC1)NN1CCOCC1	8.91 µM (active)	
COc1ccc(NC(=O)C/C(C)=N/NC(=O)c2cnccn2)cc1Cl		20.1%
OC(c1ccc(Cl)cc1)C(CN1CCOCC1)c1ccccc1 (stereo not given)		3.28%
COC(=O)c1ccc2ccccc2c1OC1OC(CO)C(O)C(O)C1NC(C)=O (stereo not given)		-4.64%
CCc1ccc(N2CC(C(=O)Nc3ccc(S(=O)(=O)Nc4nccs4)cc3)CC2=O)cc1 (stereo not given)		4.98%
C=CCOc1cccc(CNn2cn[nH]c2=S)c1	10 µM (active)	
O=C(NCc1ccccc1Cl)C1CCN(c2ncnc3c2nc2n3CCCCC2)CC1		-7.55%
CN(C)CCSc1nc(N)c2c3c(sc2n1)COC(C)(C)C3		-36.3%
CCOc1ccc(C(=O)Nc2cccc(SC)c2)cc1		17.7%
Cc1nc(-c2ccccc2)sc1-c1nc(-c2ccccc2)ncc1S(=O)(=O)c1ccccc1		-39.3%
COc1ccc(OC)c(C(O)c2nc3ccccc3n2C)c1 (stereo not given)		2.31%
O=C(N/N=C/c1cccc([N+](=O)[O-])c1)c1ccncc1		13.7%
CC1CCN(c2ccc(C(=O)Nc3nnc(C4CC4)s3)cc2[N+](=O)[O-])CC1		-38.9%
Cc1cc(C(F)F)nn1CC(=O)NC1CCCCCC1		0.595%
COc1ccc(-n2cc(CN(C)Cc3n[nH]c(=O)[nH]3)c(-c3cccc(F)c3)n2)cc1		23%
Cc1ccc2[nH]c(=O)c(CC(=O)O)c(-c3ccccc3)c2c1		-2.08%
C#CCOc1ccc(/C=C2/C(=O)ON=C2C)cc1OCC		19.7%
CCOC(=O)c1ccc(N2C(=O)CC(N(C)Cc3ccccc3)C2=O)cc1 (stereo not given)		-15.7%
C/C(=N\NC(=O)c1ccccc1F)c1ccccn1	0.631 µM (active)	
c1ccc(-n2nnnc2-c2cccnc2)cc1		3.95%
